The values that follow come from PubChem BioAssay (Tox21).

Unmarked numbers belong to inactive results. Results filed as inconclusive are left out. Activity calls are given as the source filed them. Unless noted, calls come from the whole dose curve; as a rule, active = well fitted inhibition curve with a large enough effect in the repeat runs (not every such curve was filed as active); inconclusive = weak or mixed curves; inactive = flat fitted curve, though single readings scatter.
% is set by controls: 0 for no effect and ±100 for the full control effect.

System in the first assay: not listed separately
The assay can be described thus: qHTS assay to identify small molecule agonists of the TGF-beta/Smad signaling pathway - cell viability counter screen (AID 1346829; active = well fitted cell-killing curve with a large enough effect in the repeat runs; note: nearly all actives have a fitted effect of over 45% in size; note: potency is the fitted concentration of half-maximal effect; for activity change, negative = cytotoxicity: top concentration of the series differs between compounds). As to conditions: SBE-bla HEK293T viability, CellTiter-Glo luminescence, 5 h; series mostly up to 76.8 µM; activity change, negative = cytotoxicity: at the top concentration. The gist of the method:
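Cytotoxicity counter screen: CellTiter-Glo luminescence (30 min, room temperature) measured in the SBE-bla HEK 293T reporter wells after 5 hr compound treatment at 37 C and the 2 hr substrate step.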
On to `CC=O`, for which the Potency was 28.8 µM (active).
Regarding `CS(C)(=O)=O`, the “activity change, negative = cytotoxicity” value was 3.82%.
As to `CCCCCCCC/C=C\CCCCCCCC(=O)OCCOC(=O)CCCCCCC/C=C\CCCCCCCC`, the “activity change, negative = cytotoxicity” value is 3.07%.
On the same count and under the same terms, in the case of `Cc1cc(Nc2ccc(O)cc2)ccc1N` it was 12.6%.
Regarding `CSc1ccc2c(c1)N(CCC1CCCCN1C)c1ccccc1S2` (stereo not given), the Potency is 54.7 µM (active).
For `CN(Cc1cc(Br)cc(Br)c1N)C1CCCCC1`, the “activity change, negative = cytotoxicity” value was -11.4% [at 35.3 µM].
The same measure, in the same setting: as for `CN(C)CCCN1c2ccccc2Sc2ccc(C(F)(F)F)cc21`, the figure is -0.555% [at 35.3 µM]; as for `Cc1cccc(C)c1NC(=O)CN1CCN(CCCC(c2ccc(F)cc2)c2ccc(F)cc2)CC1`, -22% [at 35.3 µM].
For `C=C1C(C)(C)[C@@]2(Cl)C(Cl)[C@]1(Cl)C(Cl)(Cl)C2(Cl)Cl` (stereo not given in full), the “activity change, negative = cytotoxicity” value was -20.3%.

System in the next assay: not listed separately
Kind of assay: qHTS assay to identify small molecule agonists of the TGF-beta/Smad signaling pathway (AID 1346859; active = well fitted activation curve with a large enough effect in the signal ratio in the repeat runs, not every such curve was filed as active; the % refers to the signal ratio). As to conditions: SBE-bla HEK293T, TGF-beta/Smad beta-lactamase reporter, 5 h; series mostly up to 76.8 µM; activation: at the top concentration. The gist of the method:
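Beta-lactamase reporter activity downstream of Smad binding elements was measured in stably transfected HEK 293T cells; compounds were incubated for 5 hr, substrate for 2 hr at room temperature.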
On to `C=CC(C)C#N` (stereo not given), for which the “activation” value is 0.563%.
With `O=C1C=CC(=O)N1c1ccccc1`, the “activation” value is 8.31%.
For `CC(C)N=C(N)/N=C(\N)Nc1ccc(Cl)cc1`, the “activation” value was -2.93% [at 35.3 µM].
Same read-out and setting: as for `CCCCOC(=O)C(C)CC` (stereo not given), the figure is 0.152%.
The same measure, in the same setting: as for `CC1CCCCN1CCCOC(=O)c1ccc(OC2CCCCC2)cc1` (stereo not given), the figure is -3.28% [at 35.3 µM]; as for `COc1cccc(CCc2ccccc2OCC(CN(C)C)OC(=O)CCC(=O)O)c1` (stereo not given), -0.732% [at 35.3 µM].
Same read-out and setting: in the case of `O=C1c2c(O)ccc([N+](=O)[O-])c2C(=O)c2c([N+](=O)[O-])ccc(O)c21` it was -7.48%.
Take `C=C(c1ccc(C(=O)O)cc1)c1cc2c(cc1C)C(C)(C)CCC2(C)C`: the Potency entry is “inactive”.
Regarding `Oc1ccc(-c2ccc(O)cc2)cc1`, the “activation” value was -7.68%.
With `CCc1ccc(O)c(C(C)(C)C)c1`, the “activation” value was -2.66%.
Still for that read-out and setting: as for `COC(=O)[C@]1(C)CCC[C@@]2(C)[C@H]1CC=C1C=C(C(C)C)CC[C@@H]12`, the figure is 4.58%; as for `CCCCCCCCCCCCOC(=O)c1cc(O)c(O)c(O)c1`, 1.39%; as for `CCN(CC)CCOc1ccc(C(O)(Cc2ccc(Cl)cc2)c2ccc(C)cc2)cc1` (stereo not given), -7.93% [at 35.3 µM].
As for `CCCCCCCC/C=C\CCCCCCCC(=O)OCCOC(=O)CCCCCCC/C=C\CCCCCCCC`, the “activation” value is -0.0607%.
The same measure, in the same setting: as for `Cc1cc(Nc2ccc(O)cc2)ccc1N`, the figure is -3.61%; as for `CSc1ccc2c(c1)N(CCC1CCCCN1C)c1ccccc1S2` (stereo not given), -6.32% [at 35.3 µM].
Regarding `CN(Cc1cc(Br)cc(Br)c1N)C1CCCCC1`, the “activation” value is 0.358% [at 35.3 µM].

The target of a further assay is Thyrotropin-releasing hormone receptor (Homo sapiens) (UniProt P34981). Kind of assay: qHTS assay to identify small molecule antagonists of the thyrotropin-releasing hormone receptor (TRHR) signaling pathway (AID 1346877). As to conditions: TRHR-HEK293, TRH-induced calcium fluorescence, antagonist mode; series mostly up to 51.3 µM; activity, negative = inhibition: at the top concentration. In a few lines: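 HEK293/TRHR cells, 18 h, 37 °C; Ca2+ dye 2 h; cpd 5 min RT; TRH 1 nM final; fluorescence read 3 min, 1 s intervals; 15 concs, triplicate.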
Chain of Thyrotropin-releasing hormone receptor (Homo sapiens) (P34981 whole entry, looked up): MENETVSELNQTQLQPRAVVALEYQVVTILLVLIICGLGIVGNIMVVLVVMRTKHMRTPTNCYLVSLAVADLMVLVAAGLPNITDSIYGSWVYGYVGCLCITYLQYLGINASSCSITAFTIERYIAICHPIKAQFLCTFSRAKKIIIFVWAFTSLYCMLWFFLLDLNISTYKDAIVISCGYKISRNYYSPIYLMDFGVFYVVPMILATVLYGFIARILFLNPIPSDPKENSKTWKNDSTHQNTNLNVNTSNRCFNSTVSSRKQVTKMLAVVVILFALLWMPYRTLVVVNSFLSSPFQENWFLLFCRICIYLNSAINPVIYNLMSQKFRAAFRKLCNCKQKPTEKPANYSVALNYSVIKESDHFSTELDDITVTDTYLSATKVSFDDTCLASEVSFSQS
In general terms: In qHTS, concentration-response curves come from the screen itself.
Consider `Nc1cc(Cl)c([N+](=O)[O-])cc1O`, for which the “activity, negative = inhibition” value was 0.511%.
Consider `CCC1(c2cnc[nH]2)Cc2ccccc2C1`, for which the “activity, negative = inhibition” value is 23.5% [at 23.6 µM].
Same read-out and setting: in the case of `O=C1C=CC(=O)N1c1ccccc1` it was -2.48%; in that of `CC(C)N=C(N)/N=C(\N)Nc1ccc(Cl)cc1`, 6.39% [at 23.6 µM]; in that of `Clc1ccccc1CN1CCc2sccc2C1`, -3.91% [at 23.6 µM].
Same read-out and setting: as for `CCCCOC(=O)C(C)CC` (stereo not given), the figure is 13.3%.
Turning to `CC1CCCCN1CCCOC(=O)c1ccc(OC2CCCCC2)cc1` (stereo not given), the “activity, negative = inhibition” value is 1.83% [at 23.6 µM].
On the same count and under the same terms, in the case of `CCC(C)c1cc([N+](=O)[O-])cc([N+](=O)[O-])c1OC(=O)OC(C)C` (stereo not given) it was -12.1%; in that of `COc1cccc(CCc2ccccc2OCC(CN(C)C)OC(=O)CCC(=O)O)c1` (stereo not given), 0.394% [at 23.6 µM].
In the case of `CC(CN(C)C)CN1c2ccccc2CCc2ccccc21` (stereo not given), the “activity, negative = inhibition” value was -3.48% [at 23.6 µM].
For `Oc1ccc(-c2ccc(O)cc2)cc1`, the “activity, negative = inhibition” value was 0.313%.
For the compound `CCN(CC)c1ccc(N)cc1`, the “activity, negative = inhibition” value is -1.67%.
The same measure, in the same setting: in the case of `COC(=O)[C@]1(C)CCC[C@@]2(C)[C@H]1CC=C1C=C(C(C)C)CC[C@@H]12` it was 5.39%.
As to `CC(=O)Nc1ccc(O)cc1`, the Potency result is “inactive”.
For `CCN(CC)CCOc1ccc(C(O)(Cc2ccc(Cl)cc2)c2ccc(C)cc2)cc1` (stereo not given), the “activity, negative = inhibition” value is -23.2% [at 23.6 µM].
The same measure, in the same setting: in the case of `CS(C)(=O)=O` it was -6.02%; in that of `CN(Cc1cc(Br)cc(Br)c1N)C1CCCCC1`, -4.02% [at 23.6 µM].

The target is the same in a further assay. The assay can be described thus: qHTS assay to identify small molecule agonists of the thyrotropin-releasing hormone receptor (TRHR) signaling pathway (AID 1346891; calls by dose curve;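 note: HEK293 cells expressing TRHR with calcium dye readout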). As to conditions: TRHR-HEK293 calcium fluorescence, agonist mode; series mostly up to 57.6 µM; activation: at the top concentration. In a few lines:
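Overnight-plated (18 h, 37 °C, 5% CO2) TRHR-Hek293 cells; 2 h calcium dye at 37 °C; compound in DMSO; 3-min kinetic fluorescence read.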
With `Nc1cc(Cl)c([N+](=O)[O-])cc1O`, the “activation” value was 0.033%.
Same read-out and setting: as for `CCC1(c2cnc[nH]2)Cc2ccccc2C1`, the figure is -1.19% [at 26.5 µM].
